± gives the standard deviation.
system: MILI (PIWIL2) piRISC loaded with piRNA #1 (26 nt); assay: pre-steady-state target cleavage rate (min^-1); guide: piRNA #1 5'p-UGAGGUAGUAGGUUGUAUAGUAUCCA; MIWI and MILI are mouse PIWI proteins and EfPiwi is from a freshwater sponge; tags in brackets are library labels; higher = faster piRNA-guided slicing of the target; conditions: auxiliary factor: 500 nM mouse GTSF1
How it was run: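 In this Cleave-'n-Seq assay, uncleaved targets were sequenced and normalised to depth and to weakly complementary targets. They came from a transcribed, DNA-blocked target RNA library […] mixed with 1 nM active affinity-purified piRISC carrying one synthetic guide, with or without 500 nM GTSF1 partner protein, in HEPES–potassium acetate buffer at 33 °C for 0–8 or 0–960 min. After three trials were pooled and k3 was capped at 0.0001 min^-1, the pre-steady-state cleavage rate was obtained from a burst-and-steady-state fit.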
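Further: 1 nM active piRISC with 0.1 nM target library at 33 °C single turnover.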

Sequence	pre-steady-state target cleavage rate
GGAGACCAUACUAUACAACCAACUACCACA	0.00384 ± 0.0026
GGAGACCUAUGUAUACCAACCUACUACCUCA	0.00297 ± 0.003
GGAGACCAUACUAUACAUGCUACUACCUCA	0.0704 ± 0.01
GGAGACCUUACUAUAGAACCUACUACCUGA	0.0254 ± 0.0086
GGAGACCAUACUUUACAACCUACAACCUCA	0.14 ± 0.018
GGAGACCUAUCAAUACAACCUACUAGCUCA	0.0299 ± 0.0076
GGAGAGGAUACUAUAAACCUACUACCUCA	0.0203 ± 0.0036
GGAGACCUAUCUAUACAACCAUACUACCUCA	0.0049 ± 0.0031
GGAGACCUAUGUAUACUACCUACUACCUGA	0.0173 ± 0.0042
GGAGACCUAUGAUAUGUUCCUACUACGUGA	< 0.0001
GGAGACGAUACUAUACAUCCUACUACGUCA	0.213 ± 0.033
GGAGACCUAUCUAUACAACCUACCUACCUCA	0.0519 ± 0.0097
GGAGACCUUACUAUACUACCUACUACCUGA	0.105 ± 0.014
GGAGACCUAUGAAUAUAACCUACUACCUCA	0.0081 ± 0.0024
GGAGACCUAUGUAUACAACCUACUACCACA	0.0991 ± 0.01
GGAGACCUAUGAAUACUACCUACUACCUCA	0.0049 ± 0.0017
GGAGACCUAUGAAUACAACCUUCUACCUCA	0.00275 ± 0.0024
GGAGACCUAACUAUACAUCCUAGUACCUCA	0.0577 ± 0.02
GGAGACCUAUGAAUACAAGCUACUUCCUCA	0.0166 ± 0.0043
GGAGACCUAUGAUUACAACCUACCUACCUCA	0.00646 ± 0.0028

Sequence	pre-steady-state target cleavage rate
GGAGACCUAUGUAUACAACCUUCUACCUCA	0.00351 ± 0.0017
GGAGACCUAUGAUUACAACCUACUUACCUCA	0.0057 ± 0.0019
GGAGACCUAUCUAUACAACCUACUACACUCA	0.179 ± 0.022
GGAGACCAUACUAGUACAACCUACUACCUCA	0.089 ± 0.011
GGAGACCUAACUAUACAACCUACUACACUCA	0.168 ± 0.028
GGAGACCUAUGAUUACUACCUACUACCUCA	0.00306 ± 0.0021
GGAGACCAUACUAUACAACCUACUACCUA	0.125 ± 0.016
GGAGACCUAUGAUUACAACCUACUACCUUA	0.00425 ± 0.0023
GGAGACCUAACUUACAACCUACUACCUCA	0.0068 ± 0.0056
GGAGACCUAUGUAUACAACCUACUACUUCA	0.0634 ± 0.0075
GGAGACCUAACUAUACAACCUACAAGCUCA	0.0191 ± 0.011
GGAGAGGAUAGAAUACAACCUACUACCUCA	0.096 ± 0.01
GGAGACCUAUGAUAACAACCUACUCACCUCA	0.00465 ± 0.0027
GGAGACCAUACAUAACAACCUACUACCUCA	0.0246 ± 0.0068
GGAGACCUAUGAAUACAACCUACUACCUGCA	0.00801 ± 0.004
GGAGACCUAUGAUAACCAACCUACUACCUCA	0.00371 ± 0.0025
GGAGACCUAUCUAUACAACGUACAACCUCA	0.0149 ± 0.0048
GGAGACCUAUCUAUACAACGUACUACCUGA	0.00689 ± 0.0021
GGAGUGGAUACUAUACAAGGAACUACCUCA	0.00353 ± 0.0018
GGAGACCUAUGAUAUGUUGCUACUGACCUCA	< 0.0001

— the supplement of paper PMC10338343
